Test results as given in the supplement of paper PMC8728848.
Only a selection was taken, and the strongest signals are over-represented in it overall.

Legend:
Test in all cases: glycan array binding signal (z-score within array); higher = stronger binding
Details in all cases: glycan notation: IUPAC condensed, linker removed
[1] = target: Gal(b1-4)GlcNAc(b1-3)Gal(b1-4)GlcNAc(b1-2)[Gal(b1-4)GlcNAc(b1-3)Gal(b1-4)GlcNAc(b1-6)]Man(a1-6)[Gal(b1-4)GlcNAc(b1-3)Gal(b1-4)GlcNAc(b1-2)Man(a1-3)]Man(b1-4)GlcNAc(b1-4)[Fuc(a1-6)]GlcNAc
Procedure, shortened: (§1)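 Arrays were curated from the Consortium for Functional Glycomics database, 3228 in total, and kept only where the protein sequence was available. Binding is expressed as a within-array Z-score. This score was averaged across arrays of the same protein sequence at different concentrations or buffers and across linkers, and negative values can be read as non-binding.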

[2] = target: Gal(b1-4)GlcNAc(b1-3)Gal(b1-4)GlcNAc(b1-3)Gal(b1-4)GlcNAc(b1-3)Gal(b1-4)GlcNAc(b1-2)Man(a1-3)[Gal(b1-4)GlcNAc(b1-3)Gal(b1-4)GlcNAc(b1-3)Gal(b1-4)GlcNAc(b1-3)Gal(b1-4)GlcNAc(b1-2)Man(a1-6)]Man(b1-4)GlcNAc(b1-4)GlcNAc
Procedure, shortened: as §1

[3] = target: Gal(b1-4)GlcNAc(b1-3)[GlcNAc(b1-6)]Gal(b1-4)GlcNAc
Procedure, shortened: as §1

[4] = target: Gal3S(b1-3)[Fuc(a1-4)]GlcNAc
Procedure, shortened: as §1

Gal6S(b1-3)GlcNAc6S = target: Gal6S(b1-3)GlcNAc6S
Procedure, shortened: as §1

Gal6S(b1-4)GlcNAc = target: Gal6S(b1-4)GlcNAc
Procedure, shortened: as §1

[5] = target: GalNAc(b1-4)GlcNAc(b1-2)Man(a1-3)[GalNAc(b1-4)GlcNAc(b1-2)Man(a1-6)]Man(b1-4)GlcNAc(b1-4)GlcNAc
Procedure, shortened: as §1

GalNAc3S(b1-4)GlcNAc = target: GalNAc3S(b1-4)GlcNAc
Procedure, shortened: as §1

[6] = target: GlcNAc(b1-2)Man(a1-3)[GlcNAc(b1-2)Man(a1-6)]Man(b1-4)GlcNAc(b1-4)GlcNAc
Procedure, shortened: as §1

[7] = target: GlcNAc(b1-3)Gal(b1-4)GlcNAc(b1-3)Gal(b1-4)GlcNAc(b1-3)Gal(b1-4)GlcNAc(b1-2)Man(a1-3)[GlcNAc(b1-3)Gal(b1-4)GlcNAc(b1-3)Gal(b1-4)GlcNAc(b1-3)Gal(b1-4)GlcNAc(b1-2)Man(a1-6)]Man(b1-4)GlcNAc(b1-4)GlcNAc
Procedure, shortened: as §1

[8] = target: GlcNAc(b1-3)[GlcNAc(b1-6)]GalNAc
Procedure, shortened: as §1

[9] = target: GlcNAc(b1-4)GlcNAc(b1-4)GlcNAc(b1-4)GlcNAc(b1-4)GlcNAc
Procedure, shortened: as §1

[10] = target: Man(a1-2)Man(a1-3)[Man(a1-2)Man(a1-6)]Man
Procedure, shortened: as §1

[11] = target: Man(a1-2)Man(a1-3)[Man(a1-6)]Man(a1-6)[Man(a1-2)Man(a1-3)]Man(b1-4)GlcNAc(b1-4)GlcNAc
Procedure, shortened: as §1

[12] = target: Neu5Ac(a2-3)Gal(b1-4)GlcNAc(b1-2)Man(a1-3)[GlcNAc(b1-4)][Neu5Ac(a2-3)Gal(b1-4)GlcNAc(b1-2)Man(a1-6)]Man(b1-4)GlcNAc(b1-4)GlcNAc
Procedure, shortened: as §1

[13] = target: Neu5Ac(a2-3)Gal(b1-4)GlcNAc(b1-2)Man(a1-3)[Neu5Ac(a2-6)Gal(b1-4)GlcNAc(b1-2)Man(a1-6)]Man(b1-4)GlcNAc(b1-4)GlcNAc
Procedure, shortened: as §1

[14] = target: Neu5Ac(a2-3)Gal(b1-4)GlcNAc(b1-3)[Neu5Ac(a2-3)Gal(b1-4)GlcNAc(b1-6)]GalNAc
Procedure, shortened: as §1

[15] = target: Neu5Ac(a2-3)Gal(b1-4)[Fuc(a1-3)]GlcNAc(b1-3)Gal(b1-4)GlcNAc
Procedure, shortened: as §1

Neu5Ac(a2-6)Gal(b1-4)Glc = target: Neu5Ac(a2-6)Gal(b1-4)Glc
Procedure, shortened: as §1

[16] = target: Neu5Ac(a2-6)GalNAc(b1-4)GlcNAc6S
Procedure, shortened: as §1

[17] = target: Neu5Ac(a2-8)Neu5Ac(a2-8)Neu5Ac(a2-3)Gal(b1-4)Glc
Procedure, shortened: as §1

[18] = target: Neu5Ac(a2-8)Neu5Gc(a2-3)Gal(b1-4)GlcNAc
Procedure, shortened: as §1

[19] = target: Neu5Gc(a2-8)Neu5Ac(a2-3)Gal(b1-4)GlcNAc
Procedure, shortened: as §1

[20] = target: Neu5Gc(a2-8)Neu5Gc(a2-3)Gal(b1-4)GlcNAc(b1-3)Gal(b1-4)GlcNAc
Procedure, shortened: as §1

B1: PX14375l-pdi-526-25-526 (Parabacteroides distasonis) (protein)
chain: DEEPKSTLTDVAYYKTQSQMESNVNYLYRTGAIGSYVDFGSAYIGPFASIQEELTGYFSNSYEGQEIVCRYTRELTRQQNTMQLASKMDKVWDDCYRGINVANGAIKHMPEVPMDQATADRLTAEAKFFRAFNYFYLVKTFGAVPFYTDPYELAENMELPRTETSTIYNQIESDLKDAMNVLPEATFAANGHRITKYVAAMTLTDVYMYQHKYAEAAETVRIVVNSNHKLTTNDDLAMNSAFNKLRSTDDLDEAIYAYEYDNQISPSNWLPTYAFDGDASSNGLFGTYAITQKVHGPNDRYLNIYESNDLRRQPNQFYHWTYTNPKTGKVWNSVGNAACCWYYYDEDALLTTGRGTKDWNVYRYAEALLDAAESIAQSTGVTAEAAGYLAQVKARANMEGKTAAEIASSLQSMGKQAFIEECWTERLRELPLEFKMWDMCVRTGMFPNISETTPGQVTYIPLVGAKNASGATIKESDLLWPLSVNEIQRNPSLTQNEGYSAK
[1]
  glycan array binding signal (z-score): 0.091
[2]
  glycan array binding signal (z-score): 16.7
[3]
  glycan array binding signal (z-score): -0.154
[4]
  glycan array binding signal (z-score): -0.094
Gal6S(b1-3)GlcNAc6S
  glycan array binding signal (z-score): 9.53
Gal6S(b1-4)GlcNAc
  glycan array binding signal (z-score): -0.026
[5]
  glycan array binding signal (z-score): -0.068
GalNAc3S(b1-4)GlcNAc
  glycan array binding signal (z-score): -0.071
[6]
  glycan array binding signal (z-score): -0.225
[7]
  glycan array binding signal (z-score): -0.168
[8]
  glycan array binding signal (z-score): -0.1
[9]
  glycan array binding signal (z-score): -0.095
[10]
  glycan array binding signal (z-score): -0.022
[11]
  glycan array binding signal (z-score): -0.236
[12]
  glycan array binding signal (z-score): -0.214
[13]
  glycan array binding signal (z-score): -0.134
[14]
  glycan array binding signal (z-score): -0.205
[15]
  glycan array binding signal (z-score): 0.129
Neu5Ac(a2-6)Gal(b1-4)Glc
  glycan array binding signal (z-score): 0.019
[16]
  glycan array binding signal (z-score): 0.114
[17]
  glycan array binding signal (z-score): -0.12
[18]
  glycan array binding signal (z-score): 2.74
[19]
  glycan array binding signal (z-score): -0.206
[20]
  glycan array binding signal (z-score): -0.201
